# Source: PubChem BioAssay (NCI)
# “And” between values parts separate entries of the source, which are not always exact repeats. Equal entries are not always repeated. Compounds without any hit were thinned out: in the full panel of roughly 83,000, 20% have a hit.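 For each line, cells grew in 96-well plates with the test compound present at a single concentration for 48 hours.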 The source made the active and inactive calls. Rule for the calls: active = growth percent below 10; inactive = the rest.
# Test system: HOP-92 NSCLC
# Assay: NCI-60 one-dose screen, 48 h (100 = growth as untreated, 0 = no growth, -100 = all killed)
# Conditions: 1 µM
row,SMILES,growth
1,CC/C(=C(\c1ccc(O)cc1)c1ccc(OCCN(C)C(=O)COCCNC(=O)Cc2ccc3c(c2)CN([C@@H]2CCC(=O)NC2=O)C3=O)cc1)c1ccccc1,8.46% (active)
2,CC/C(=C(\c1ccc(O)cc1)c1ccc(OCCN(C)C(=O)CCOCCNC(=O)c2ccc3c(c2)CN([C@@H]2CCC(=O)NC2=O)C3=O)cc1)c1ccccc1,37.9% (inactive)
3,CC/C(=C(/c1ccc(O)cc1)c1ccc(OCCN(C)C(=O)COCCOCCNC(=O)c2ccc3c(c2)CN([C@@H]2CCC(=O)NC2=O)C3=O)cc1)c1ccccc1,26.9% (inactive)
4,CC/C(=C(/c1ccc(O)cc1)c1ccc(OCCN(C)C(=O)CCOCCNC(=O)Cc2ccc3c(c2)CN([C@@H]2CCC(=O)NC2=O)C3=O)cc1)c1ccccc1,22.2% (inactive)
5,CC/C(=C(/c1ccc(O)cc1)c1ccc(OCCN(C)C(=O)COCCOCCNC(=O)Cc2ccc3c(c2)CN([C@@H]2CCC(=O)NC2=O)C3=O)cc1)c1ccccc1,15.5% (inactive)
6,CC/C(=C(\c1ccc(O)cc1)c1ccc(OCCNC)cc1)c1ccccc1,80.2% (inactive)

# Same assay, conditions: 10 µM
row,SMILES,growth
1,CC/C(=C(\c1ccc(O)cc1)c1ccc(OCCN(C)C(=O)COCCNC(=O)Cc2ccc3c(c2)CN([C@@H]2CCC(=O)NC2=O)C3=O)cc1)c1ccccc1,-0.223% (active)
2,CC/C(=C(\c1ccc(O)cc1)c1ccc(OCCN(C)C(=O)CCOCCNC(=O)c2ccc3c(c2)CN([C@@H]2CCC(=O)NC2=O)C3=O)cc1)c1ccccc1,43.7% (inactive)
3,CC/C(=C(/c1ccc(O)cc1)c1ccc(OCCN(C)C(=O)COCCOCCNC(=O)c2ccc3c(c2)CN([C@@H]2CCC(=O)NC2=O)C3=O)cc1)c1ccccc1,18.2% (inactive)
4,CC/C(=C(/c1ccc(O)cc1)c1ccc(OCCN(C)C(=O)CCOCCNC(=O)Cc2ccc3c(c2)CN([C@@H]2CCC(=O)NC2=O)C3=O)cc1)c1ccccc1,20.8% (inactive)
5,CC/C(=C(/c1ccc(O)cc1)c1ccc(OCCN(C)C(=O)COCCOCCNC(=O)Cc2ccc3c(c2)CN([C@@H]2CCC(=O)NC2=O)C3=O)cc1)c1ccccc1,12.7% (inactive)
6,CC/C(=C(\c1ccc(O)cc1)c1ccc(OCCNC)cc1)c1ccccc1,65.1% (inactive)

# Same assay, conditions: 10 µM unless noted
row,SMILES,growth
1,CC1(C)CC(=O)C2=C(C1)OC(N)=C(c1nc3ccccc3[nH]1)C2c1ccc(Cl)cc1 (stereo not drawn),54.8% (inactive) and 119% (inactive)
2,COc1cc(C=O)ccc1Oc1nc(Nc2ccc(F)cc2)nc(N(C)C)n1,87.3% (inactive) and 65.7% (inactive)
3,CCC(=O)c1c2c(c3ccc4c5ccccc5ccc4n13)C(=O)c1ccccc1C2=O,117% (inactive)
4,CCCCNC(=S)Nc1ccc(OCc2nc3ccc(Cl)cc3[nH]2)cc1,-0.247% (active)
5,Nc1ccc(-c2ccc3ncnc(N4CCc5cc(F)c(Cl)cc54)c3c2)cn1,1.25% (active)
6,N#CC1=C(c2cccs2)Nc2c(c(-c3ccccc3)nn2-c2ccccc2)C12C(=O)Nc1ccc(Cl)cc12 (stereo not drawn),-8.79% (active)
7,C=CCn1c(O)c(N=Nc2nc(-c3cc4ccccc4oc3=O)cs2)c2ccccc21,85% (inactive)
8,Fc1ccccc1CNc1nc(SCCN2CCOCC2)nc2c1cnn2CC(Cl)c1ccc(Br)cc1 (stereo not drawn),26% (inactive)
9,O=C(CSc1nnc(-c2ccc(-c3nc4ccc(Cl)cc4[nH]3)cc2)o1)Nc1ccccc1,2.36% (active)
10,O=C(CSc1nnc(-c2ccc(-c3nc4ccc(Cl)cc4[nH]3)cc2)o1)Nc1ccc(Cl)cc1,14.7% (inactive)
11,Nc1nc(-c2ccccc2)c(N=Nc2ccc(Cl)cc2Cl)s1,-54.1% (active)
12,COc1c(B(O)O)cccc1-c1nc2ccc3cn[nH]c3c2c2c1CCCC2,27.2% (inactive)
13,Nc1nn2c(-c3cc4cc(Br)ccc4oc3=O)ccnc2c1N=Nc1ccccc1,-18.8% (active)
14,O=C1/C(=C/c2cnc(-c3ccccc3)s2)SC(=S)N1Cc1ccc2c(c1)OCO2,48.6% (inactive)
15,O=C(c1ccc(O)cc1)C1[C@H](c2ccc(Cl)cc2)[C@@H](c2ccccc2)NC12C(=O)Nc1ccc(Br)cc12 (stereo partly drawn),-32.2% (active)
16,COC(=O)c1cc(C(=O)C(C)(C)C)n2c3ccccc3c3ccccc3c12,63.2% (inactive)

row,SMILES,growth
1,COc1ccc2[nH]c(O)c(N=Nc3nc(-c4ccccc4)cs3)c2c1,-8.09% (active)
2,CC1CCc2c(sc3nc(SCC(=O)c4cccc([N+](=O)[O-])c4)n(-c4ccccc4)c(=O)c23)C1 (stereo not drawn),85.5% (inactive)
3,C=CCSc1nnc(-c2ccc(-c3nc4ccc(Cl)cc4[nH]3)cc2)o1,81.8% (inactive)
4,O=C(Nc1nc2ccccc2s1)Nc1ccccc1Cl,74.3% (inactive)
5,CC[C@@]12CC(C(=O)OC)=C3Nc4cc5c(cc4[C@@]34CCN(C[C@H]3O[C@H]31)[C@@H]24)[C@@H]1[C@H](O5)[C@@H](O)[C@@]2(CC)CC(C(=O)OC)=C3Nc4cc(O)ccc4[C@@]34CCN1[C@@H]24,-27.3% (active)
6,CCOc1ccccc1NC(=O)N/C(N)=N/c1nc2ccccc2s1,-13.4% (active)
7,COc1sc(/C=N/NC(=O)c2[nH]c3ccc(Br)cc3c2-c2ccccc2)cc1Cl,-7.87% (active)
8,COc1cc(CNC(=O)C[C@H](C)CCC=C(C)C)ccc1OCc1cn(-c2ccccc2Cl)nn1,79.4% (inactive)
9,COc1ccc(-c2cc(C(=O)OCc3ccc(Br)cc3)nn2-c2ccc(S(C)(=O)=O)cc2)cc1OC,69.5% (inactive)
10,N#CC1=C(c2ccco2)Nc2c(c(-c3ccccc3)nn2-c2ccccc2)C12C(=O)Nc1ccc(Br)cc12 (stereo not drawn),52.4% (inactive)
11,N/C(=N\c1nc2ccc([N+](=O)[O-])cc2s1)NC(=O)Nc1ccccc1Cl,17.2% (inactive)
12,S=C(Nc1ccccc1)Nc1ccc(OCc2nc3ccc(Cl)cc3[nH]2)cc1,115% (inactive)
13,COc1ccc(N=Nc2c(N)nn3c(N)c(C#N)c(-c4ccc(C)cc4)nc23)cc1,19.4% (inactive)
14,O=C(NC(=S)N1CCN(c2ncnc3c2cnn3-c2ccccc2)CC1)c1ccc(F)cc1,67.9% (inactive)
15,Cc1cccc(C)c1Nc1nnc(-c2c[nH]c3ccccc23)o1,89.9% (inactive)
